Here are results for 34 molecules from PubChem BioAssay (Tox21).

Molecules are shown by their SMILES. Records with an inconclusive call do not appear. Where a call stands in place of a potency, no number is given. Some structures have more than one record in an assay (separate samples or runs), and their calls can disagree. Calls of active or inactive are those of the source. Calls come from the whole dose curve; as a rule, active = well fitted activation curve with a large enough effect in the repeat runs; inconclusive = weak or mixed curves; inactive = flat fitted curve, though single readings scatter.
Potency is the fitted concentration of half-maximal effect.

A short description of the assay: A CellTox Green Cytotoxicity Assay to monitor cytotoxicity in HepG2 cells - 8 hour (AID 1224890). Note: nearly all actives have a fitted effect of over 45% in size. The note with it: CellTox Green fluorescence; series mostly up to 76.8 µM. In a few lines:
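Fluorescent DNA-binding dye, 600 HepG2 cells/well, 5 h preincubation then compound in DMSO; same plates read at 0–40 h, 37 C.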
For `C[C@@H](NCCCc1cccc(C(F)(F)F)c1)c1cccc2ccccc12`, the Potency is 21.3 µM (active).
The entry for `CC(C)(C)C(=O)OCOC(=O)[C@@H]1N2C(=O)[C@@H](NC(=O)[C@H](N)c3ccccc3)[C@H]2SC1(C)C` is “inactive”; for `O=[N+]([O-])c1ccccc1Nc1ccccc1` it is “inactive”.
Then `CC(C)(C)c1ccc(C(=O)O)cc1`, with “inactive”; and `CCCCCCCC(=O)[O-].CCCCCCCC(=O)[O-].[Zn+2]`, with “inactive”.
Then `CCCCCCCCCCC=O`, with “inactive”.
`CCCCCCCC[P+](CCCCCCCC)(CCCCCCCC)CCCCCCCC`: the Potency is 17.3 µM (active).
As to `C[C@H](CCC(=O)O)[C@H]1CC[C@H]2[C@@H]3CC[C@@H]4C[C@H](O)CC[C@]4(C)[C@H]3CC[C@]12C`, the Potency entry is “inactive”.
Then `CC(C)c1ccc2c(c1)CC[C@H]1[C@](C)(CN)CCC[C@]21C`, with 43.6 µM (active).
For the molecule `O=C(O)c1ccc(Cl)c(Cl)c1`, the Potency result is “inactive”.
For the molecule `NC(=NCCCCCCN=C(N)/N=C(\N)Nc1ccc(Cl)cc1)/N=C(\N)Nc1ccc(Cl)cc1`, the Potency is 54.6 µM (active).
Then `COc1cccc(N)c1`, with “inactive”; and `CCCCCCCC/C=C/CCCCCCCC1=NCCN1CCO`, with 49 µM (active).
The figure for `Cc1cc(O)c2ccccc2c1O` is 21.3 µM (active).
The figure for `O=C1C=CC(=O)N1c1ccc(Cc2ccc(N3C(=O)C=CC3=O)cc2)cc1` is 17.4 µM (active).
`O=C1C=CC(=O)N1`: the Potency is 50.3 µM (active).
With `Cc1cc(O)c(C(C)(C)C)cc1Sc1cc(C(C)(C)C)c(O)cc1C`, the Potency result is “inactive”.
The entry for `NNC(=O)c1cccc(C(=O)NN)c1` is “inactive”.
Then `CCCCCCCCNC(C)C(O)c1ccc(SC(C)C)cc1` (centres undefined), with 21.3 µM (active); and `C=CC(=O)OCC(CO)(COCC(COC(=O)C=C)(COC(=O)C=C)COC(=O)C=C)COC(=O)C=C`, with “inactive”.
Then `CC[C@H]1O[C@]2(CC[C@@H]1C)C[C@@H]1C[C@@H](C/C=C(\C)C[C@@H](C)/C=C/C=C3\CO[C@@H]4[C@H](O)C(C)=C[C@@H](C(=O)O1)[C@]34O)O2`, with 48.5 µM (active); and `CN(C)[C@@H]1C(=O)C(C(N)=O)=C(O)[C@@]2(O)C(=O)C3=C(O)c4c(O)ccc(Cl)c4[C@@H](O)[C@H]3C[C@@H]12`, with “inactive”; and `CC(=O)N1CCN(c2ccc(OC[C@H]3CO[C@](Cn4ccnc4)(c4ccc(Cl)cc4Cl)O3)cc2)CC1`, with “inactive”.
As to `COc1ccc(C(=O)/C(Br)=C\C(=O)O)cc1`, the Potency entry was “inactive”.
As for `CN(C)CCCOC1(Cc2ccccc2)CCCCCC1`, the Potency result was “inactive”.
As to `Oc1c(Cl)cc(Cl)c2cccnc12`, the Potency result is “inactive”.
With `O=C1CCCCCN1SSN1CCCCCC1=O`, the Potency entry is “inactive”.
The entry for `O=C(c1ccc(O)cc1O)c1ccc(O)cc1O` is “inactive”; for `OCCN1CCN(CC/C=C2/c3ccccc3Sc3ccc(C(F)(F)F)cc32)CC1` it is 23.9 µM (active).
Then `Nc1ccc2cc(S(=O)(=O)O)cc(O)c2c1N=Nc1ccccc1C(F)(F)F`, with “inactive”; and `CN(C)[C@@H]1C(=O)C(C(N)=O)=C(O)[C@@]2(O)C(=O)C3=C(O)c4c(O)cccc4C[C@H]3C[C@@H]12`, with “inactive”.
Then `C1CCCC1`, with “inactive”; and `Oc1cc2ccccc2c2ccccc12`, with “inactive”.
Take `Clc1ccccc1C(c1ccccc1)(c1ccccc1)n1ccnc1`: the Potency was 49 µM (active) and inactive.
